About 17,000 (4.7%) of roughly 360,000 compounds were called active. Another 5% or so got no clear call; they are omitted. The sample as a whole holds a higher share of actives than the screen did. Unmarked numbers belong to inactive results. No stated cut-off is given here; in the data, active means activity change below about -50%; inconclusive means mostly about -30% to -49%; inactive means weaker than that.
Assay: qHTS for Inhibitors of Inflammasome Signaling: IL-1-beta AlphaLISA Primary Screen
Conditions: THP-1 LPS/ATP IL-1B secretion, 16 h; at 57.5 µM, stronger effect = lower value
Outline: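 Secreted IL-1B measured by AlphaLISA bead assay after 16 h compound exposure of THP-1 cells; compounds (final up to 57.5 uM) added 1 h before LPS (250 ng/mL) and ATP (1.25 mM) stimulation; lower signal means less secretion.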
On the % scale 0 is the no-effect control and ±100 the full control effect.

SMILES | activity change
Cc1cc(-n2nc(C)cc2C)n2nc(C)c(-c3ccccc3)c2n1 | -4.92%
Cc1ccc(O)c(CNc2nc3ccccc3[nH]2)c1 | -5.71%
O=C(NNc1nc(N2CCCC2)nc(N2CCCC2)n1)c1ccccc1 | -0.122%
Cc1nc2ccc(N)nc2nc1C | 10.3%
COCCn1c(SCC(=O)Nc2ccc(F)cc2F)nc2c(c1=O)SCC2 | 18.2%
CCOC(=O)Cc1csc(SCC(=O)Nc2ccc(C)cc2F)n1 | 21%
CC1(C(=O)NS(=O)(=O)c2ccc(C#N)cc2)CCN1C(=O)CC1CCCC1 (configuration not stated) | 4.38%
CN(Cc1ccc(C(F)(F)F)cc1)C(=O)[C@H]1O[C@@H](n2cnc3c(N)ncnc32)[C@H](O)[C@@H]1O | -14.1%
CCCCn1c(N)c(N(CC(C)C)C(=O)c2ccc(Br)o2)c(=O)[nH]c1=O | -3.41%
O=C(N[C@@H](Cc1ccccc1)C(=O)OCc1ccccc1)c1nc[nH]c1C(=O)NC1CCNCC1 | -10%
CC1(C)CC(CC(=O)O)C(=O)O1 (configuration not stated) | -17%
O=C(C1CC1)N1N=C2CCCCC2C1(O)C(F)(F)F (configuration not stated) | -13%
CCOC(=O)CNC(=O)CSc1ncccc1-c1nc2ccccc2[nH]1 | 16.2%
CC(C)(C)OC(=O)N1CCC(NC(=O)c2[nH]cnc2C(=O)N[C@@H](Cc2ccccc2)C(=O)OCc2ccccc2)CC1 | -58% (active)
COc1ccc2c(c1)O/C(=C\c1ccccc1O)C2=O | 45.7%
COc1cccc(NC(=O)COC(=O)/C=C/c2ccco2)c1 | 19.5%
Cc1ccc(NC(=S)NC(=O)c2ccc(-c3ccccc3)cc2)c(C)c1 | -50.2% (active)
O=C(Nc1cc2c3c(c1)CC(=O)N3CCC2)c1ccccc1F | 4.9%
O=S1(=O)C=C(SCCN2CCCC2)c2ccccc21 | -84.4% (active)
CC1(C)OC(=O)C2=C(CC(c3ccccc3)OC2CCc2ccccc2)O1 (configuration not stated) | -7.82%
CC1(C(=O)NCc2ccccc2)CSCC(=O)N1CCCN1CCOCC1 (configuration not stated) | 16.7%
CNCC[C@H](Oc1ccc(C(F)(F)F)cc1)c1ccccc1 | -68.4% (active)
